34 molecules from PubChem BioAssay (NCATS) can be followed below.

Results filed as inconclusive are left out. Active and inactive are the calls of the source. Unless noted, the call rests on the fitted dose curve; in most records, active means well fitted curve in the direction sought with a large enough effect in the repeat runs; inconclusive means weak or mixed curves; inactive means no such curve, though single readings can be large; an effect the other way counts as inactive or inconclusive.

Experiment [1] addresses Calcium and integrin-binding protein 1 (Homo sapiens) (UniProt Q99828). As to the kind of experiment: Primary qHTS for Identification of Calcium Integrin Binding Protein 1 (CIB1) Competitor (AID 1508620; active means well fitted curve in the direction sought with a large enough effect; an effect the other way counts as inactive or inconclusive; further: top concentration of the series differs between compounds). An outline of the steps: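 Fluorescence polarization competition: GST-tagged CIB1 (1 uM final) preincubated with compound 15 min at room temperature, then FITC-labelled alphaIIb peptide (100 nM final) added. After 15 min at room temperature, polarization read at Ex 480/Em 540.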

Experiment [2] addresses Cytochrome P450 2D6 (Homo sapiens) (UniProt P10635). The experiment is described as follows: Cytochrome P450 family 2 subfamily D member 6 (CYP2D6) small molecule antagonists: luciferase biochemical (cell-free) qHTS assay (AID 1645840). Further: nearly all actives have a fitted effect of over 55% in size. Further: potency means the concentration at half of the fitted maximal effect. An outline of the steps: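 P450-Glo CYP2D6 system: proluciferin substrate converted by enzyme to luciferin, read by luminescence proportional to activity. Enzyme-substrate mix with compound 10 min at room temperature, then NADPH regeneration 1 h before detection reagent.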

The target in experiment [3] is Cytochrome P450 3A4 (Homo sapiens) (UniProt P08684). The experiment is described as follows: Cytochrome P450 family 3 subfamily A member 4 (CYP3A4) small molecule antagonists: luciferase qHTS assay (AID 1645841). Further: nearly all actives have a fitted effect of over 45% in size. Further: potency means the concentration at half of the fitted maximal effect. An outline of the steps:
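P450-Glo CYP3A4 enzyme with proluciferin substrate preincubated 10 min with compound at room temperature, then NADPH regeneration 1 h. Luciferin detection reagent added for 20 min; luminescence recorded. Ketoconazole positive control.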
(Quantitative high-throughput screening tests each substance at several concentrations.)

The nature of experiment [4]: Primary qHTS for small molecule stabilizers of the endoplasmic reticulum resident proteome: Secreted ER Calcium Modulated Protein (SERCaMP) assay (AID 1508630; active means well fitted curve in the direction sought with a large enough effect; an effect the other way counts as inactive or inconclusive). An outline of the steps:
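The SH-SY5Y reporter protocol was run at 3 concentrations up to 38.3 uM (primary) or 11 concentrations (follow-up): 16 h compound, 100 nM thapsigargin for 4 h, then extracellular luciferase luminescence.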

Sequence of Cytochrome P450 2D6 (Homo sapiens) (P10635 whole entry, looked up): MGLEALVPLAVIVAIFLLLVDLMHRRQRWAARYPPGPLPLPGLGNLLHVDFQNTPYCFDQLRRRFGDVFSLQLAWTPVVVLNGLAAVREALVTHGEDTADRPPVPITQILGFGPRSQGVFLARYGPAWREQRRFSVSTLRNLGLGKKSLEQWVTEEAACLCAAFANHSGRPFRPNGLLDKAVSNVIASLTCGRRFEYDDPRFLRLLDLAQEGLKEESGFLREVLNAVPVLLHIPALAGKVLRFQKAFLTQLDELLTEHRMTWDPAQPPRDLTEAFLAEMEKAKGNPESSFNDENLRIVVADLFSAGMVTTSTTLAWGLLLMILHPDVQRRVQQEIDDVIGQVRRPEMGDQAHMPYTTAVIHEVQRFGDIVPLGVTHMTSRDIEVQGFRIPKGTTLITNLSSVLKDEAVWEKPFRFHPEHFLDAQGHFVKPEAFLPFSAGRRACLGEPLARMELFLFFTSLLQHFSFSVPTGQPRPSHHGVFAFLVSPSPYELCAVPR
Sequence of Cytochrome P450 3A4 (Homo sapiens) (P08684 whole entry, looked up): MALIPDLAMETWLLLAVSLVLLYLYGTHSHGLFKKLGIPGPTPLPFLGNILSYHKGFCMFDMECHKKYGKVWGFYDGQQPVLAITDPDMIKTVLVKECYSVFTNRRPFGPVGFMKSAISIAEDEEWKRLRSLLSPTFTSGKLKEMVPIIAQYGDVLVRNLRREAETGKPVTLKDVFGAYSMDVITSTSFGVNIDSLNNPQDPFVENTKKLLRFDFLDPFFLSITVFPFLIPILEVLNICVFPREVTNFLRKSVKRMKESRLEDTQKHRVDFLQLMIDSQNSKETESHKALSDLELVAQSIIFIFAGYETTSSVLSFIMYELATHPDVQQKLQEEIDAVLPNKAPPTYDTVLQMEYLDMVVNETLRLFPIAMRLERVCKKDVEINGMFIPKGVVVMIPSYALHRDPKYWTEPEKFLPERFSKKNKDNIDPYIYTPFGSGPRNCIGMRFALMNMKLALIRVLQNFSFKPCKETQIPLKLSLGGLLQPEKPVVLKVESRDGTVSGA
Sequence of Calcium and integrin-binding protein 1 (Homo sapiens) (Q99828 whole entry, looked up): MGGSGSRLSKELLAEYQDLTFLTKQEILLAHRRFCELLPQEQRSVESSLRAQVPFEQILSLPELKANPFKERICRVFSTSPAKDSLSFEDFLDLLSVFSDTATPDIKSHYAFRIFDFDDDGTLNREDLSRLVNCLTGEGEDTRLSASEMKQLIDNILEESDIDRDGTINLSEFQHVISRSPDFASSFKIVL

As to `CCCc1cc2c(N3CCN(C4=NCC(C)(C)S4)CC3)ncnc2s1`, the Potency entry in experiment [1] was “inactive”. For the same molecule, the Potency in experiment [2] is 0.952 µM (active).

In the case of `COc1ccccc1N1CCN(CC[C@@](C)(C(=O)C2CCCCC2)c2ccccc2)CC1`, the Potency result in experiment [1] is “inactive”. Besides, the Potency in experiment [2] is 12 µM (active); in experiment [3] it was 6.01 µM (active).

In the case of `C=CC(=O)N1CCC(Oc2cc3c(Nc4ccc(Cl)c(Cl)c4F)ncnc3cc2OC)CC1`, the Potency entry in experiment [1] is “inactive”. The results for the Potency in experiment [2] and in experiment [3] were 2.68 µM (active) and 0.239 µM (active), respectively.

As to `CN(C)CCCn1cc(C2=C(c3c[nH]c4ccccc34)C(=O)NC2=O)c2ccccc21`, in experiment [4], the outcome was inactive.

Regarding `O=C(NCc1ccccc1)c1ccc2c(=O)n(-c3cccc(C(F)(F)F)c3)c(=S)[nH]c2c1`, the Potency entry in experiment [1] and in experiment [3] was “inactive” in each case.

For `O=S(=O)(Cc1ccccc1)Nc1ccc(-c2ccc3c(cnn3-c3ccc(F)cc3)c2)c(C(F)(F)F)c1`, the Potency result in experiment [1] and in experiment [2] was “inactive” throughout.

`Cc1cc(Nc2nc(-c3ccccc3)nc3ccccc23)n[nH]1`: the Potency result in experiment [1] and in experiment [2] was “inactive” each time.

In the case of `C[C@@H](NC(=O)C(=O)c1c[nH]c2ccc([N+](=O)[O-])cc12)c1ccccc1`, the Potency entry in experiment [1] and in experiment [2] was “inactive” in each case.

Take `COc1ccccc1OCCNCC(O)CCOc1cccc2[nH]c3ccccc3c12` (configuration not stated): the Potency result in experiment [1] is “inactive”. Besides, the Potency in experiment [2] is 0.301 µM (active).

For the molecule `O=C1C(Cc2ccc(O)cc2)N2C(=O)CCN(C(=O)NCc3ccccc3)C2CN1Cc1cccc2ccccc12` (configuration not stated), the Potency result in experiment [1] was “inactive”. Moreover, in experiment [2], the Potency is 1.07 µM (active).

For `O=c1[nH]c([C@@H]2CCCN2)nc2c1oc1ccc(Cl)cc12`, the Potency entry in experiment [1], in experiment [2] and in experiment [3] was “inactive” each time.

Consider `CCC(C)c1ccc(NC(=O)Cn2cnc3c2c(=O)n(C)c(=O)n3C)cc1` (configuration not stated), for which the Potency result in experiment [1] and in experiment [2] was “inactive” in each case.

As to `CCCNCCc1ccc(NS(=O)(=O)c2ccc(OC(F)(F)F)cc2)cc1`, in experiment [1], the Potency entry is “inactive”. Besides, the Potency in experiment [2] was 1.34 µM (active).

On to `CC(C)(C)c1ccc(C(=O)Nc2cn3cc(-n4ccnc4)ccc3n2)cc1`, for which the Potency result in experiment [1] and in experiment [2] was “inactive” throughout.

Turning to `COc1ccc(NC(=O)c2ccc(C(=N)N(C)C)cc2)c(C(=O)Nc2ccc(Cl)cn2)c1`, the Potency result in experiment [1] and in experiment [2] was “inactive” throughout.

Consider `O=C(CN1C2=NCCN2c2ccccc21)c1ccc(-c2ccccc2)cc1`, for which the Potency entry in experiment [1] and in experiment [3] was “inactive” in each case. Also, the Potency in experiment [2] was 4.77 µM (active).

For `O=C(Nc1ccccc1Cl)c1cnc2ccc(C3CCNCC3)cn12`, the Potency entry in experiment [1] and in experiment [2] was “inactive” in each case.

As to `NS(=O)(=O)c1ccc(N2CCN(CC[C@@H]3OCCc4ccccc43)CC2)cc1`, the Potency result in experiment [1] and in experiment [3] was “inactive” throughout. Further, the Potency in experiment [2] was 23.9 µM (active).

With `O=C(C(Cc1cccc(C(F)(F)F)c1)NS(=O)(=O)c1cc(F)c2c(c1)CCNC2)N1CCCC1` (configuration not stated), in experiment [1], the Potency result is “inactive”. For the same molecule, the Potency in experiment [2] was 13.5 µM (active).

On to `Clc1ccc(Nc2nc3ccccc3c3nc(C4CCCCC4)[nH]c23)cc1Cl`, for which the Potency entry in experiment [1] and in experiment [2] was “inactive” in each case.

Turning to `Cn1ncnc1[C@@H]1c2n[nH]c(=O)c3cc(F)cc(c23)N[C@H]1c1ccc(F)cc1`, the Potency entry in experiment [1] and in experiment [2] was “inactive” throughout.

`CCNc1nc(Nc2cc(F)c(C(=O)N3CCOCC3)cc2OC)ncc1C(F)(F)F`: the Potency result in experiment [1] and in experiment [2] was “inactive” each time.

Consider `O=S(=O)(c1ccccc1)N(CC(F)(F)F)c1ccc(C(O)(C(F)(F)F)C(F)(F)F)cc1`, for which the outcome in experiment [4] was inactive.

With `CCN1CCC[C@@H]1CNC(=O)c1ccc2c(c1)NC(=O)c1cccc(C)c1S2`, the Potency entry in experiment [1] and in experiment [3] was “inactive” throughout.

For `O=C1Nc2nc(-c3c(O)cccc3OCC3CC3)cc([C@@H]3CCCNC3)c2CO1`, the Potency entry in experiment [1] and in experiment [3] was “inactive” throughout. In experiment [2], the Potency is 19 µM (active).

For the molecule `CCOc1cccc(NC(=O)c2ccc(N3CCCC3)c(C(F)(F)F)c2)c1`, the Potency entry in experiment [1] and in experiment [2] was “inactive” in each case.

As for `CCc1cnc(N2CCC(c3nc(COc4ccc(-n5cnnn5)cc4)cs3)CC2)nc1`, the Potency entry in experiment [1] and in experiment [2] was “inactive” in each case.

For `O=C(NC1CCC1)c1ccc(C#Cc2cccc(F)c2)nc1`, the Potency entry in experiment [1], in experiment [2] and in experiment [3] was “inactive” throughout.

Turning to `O=C(OCCO)c1ccccc1O`, the Potency entry in experiment [2] was “inactive”.

With `CCNC1(C(N)=O)CCN(c2ncnc3c2nc(-c2ccccc2Cl)n3-c2ccc(Cl)cc2)CC1`, the Potency entry in experiment [1] is “inactive”. Further, in experiment [2], the Potency is 16.9 µM (active).

On to `CNC(=O)c1ccc2c(c1)CCO[C@H]2CCN1CCN(c2ccc(OC)cc2)CC1`, for which the Potency entry in experiment [1], in experiment [2] and in experiment [3] was “inactive” each time.

For the molecule `Fc1ccc(CN2CCC(Nc3ccc(C(F)(F)F)nn3)CC2)cc1F`, the Potency entry in experiment [1] and in experiment [3] was “inactive” throughout. For the same molecule, the Potency in experiment [2] is 1.2 µM (active).

For `NC(=O)C[C@@H](N)C(=O)O`, in experiment [4], the outcome was inactive.

As for `Nc1nc(O)c(C2=C3C(=Nc4ccccc43)C(=O)NCC2)[nH]1`, the Potency entry in experiment [3] was “inactive”.
